Test results published in PubChem BioAssay (Tox21).
Inconclusive results are not listed. Where a call stands in place of a potency, no number is given. A number with no mark means an inactive call. The source made the active and inactive calls. Unless noted, calls come from the whole dose curve; as a rule, active = well fitted curve in the direction sought with a large enough effect in the repeat runs; inconclusive = weak or mixed curves; inactive = no such curve, though single readings can be large; an effect the other way counts as inactive or inconclusive.

Target: Estrogen receptor (Homo sapiens) (UniProt P03372)
Sequence (P03372 whole entry, looked up): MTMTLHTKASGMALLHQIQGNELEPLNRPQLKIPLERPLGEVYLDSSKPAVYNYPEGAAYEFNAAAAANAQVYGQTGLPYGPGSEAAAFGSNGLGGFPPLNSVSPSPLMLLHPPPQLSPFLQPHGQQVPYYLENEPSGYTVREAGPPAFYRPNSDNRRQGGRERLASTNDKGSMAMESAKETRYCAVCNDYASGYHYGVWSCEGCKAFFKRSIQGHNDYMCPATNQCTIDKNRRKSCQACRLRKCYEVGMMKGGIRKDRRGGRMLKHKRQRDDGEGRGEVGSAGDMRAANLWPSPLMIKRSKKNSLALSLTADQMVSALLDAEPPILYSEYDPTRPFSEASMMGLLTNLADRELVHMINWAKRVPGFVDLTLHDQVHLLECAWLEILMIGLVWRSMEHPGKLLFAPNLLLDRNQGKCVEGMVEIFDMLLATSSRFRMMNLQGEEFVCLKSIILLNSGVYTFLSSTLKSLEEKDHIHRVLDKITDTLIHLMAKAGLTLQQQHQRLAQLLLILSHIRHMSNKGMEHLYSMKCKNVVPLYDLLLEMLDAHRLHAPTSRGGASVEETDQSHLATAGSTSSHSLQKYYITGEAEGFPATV
Experiment: qHTS assay to identify small molecule agonists of the estrogen receptor alpha (ER-alpha) signaling pathway using the BG1 cell line (AID 743079); note: nearly all actives have a fitted effect of over 20% in size; note: potency is the fitted concentration of half-maximal effect
Conditions: BG1Luc4E2 cells, ERE-luciferase agonist, 22 h; series mostly up to 70.3 µM

SMILES	Potency
O=c1cc(CO)occ1O	inactive
NS(=O)(=O)c1cc(C(=O)O)cc(N2CCCC2)c1Oc1ccccc1	inactive
CCOC(C)(C)C	inactive
C=CCCCCCCCCC=O	inactive
O=C(O)CCCl	inactive
NC(CSCC(=O)O)C(=O)O (centres undefined)	inactive
CC(=O)c1ccccc1O	inactive
COC(=O)c1c(Cl)c(Cl)c(C(=O)OC)c(Cl)c1Cl	inactive
COC(=O)NN	inactive
CC(C)(O)C#CC(C)(C)O	inactive
OCCCC1CCCCC1	inactive
N[C@H](C(=O)O)c1ccc(O)cc1	inactive
CCO/C([O-])=N/c1c[n+](N2CCOCC2)no1	inactive
O=S(O)CO	26.6 µM (active)
ClC(Cl)(Br)Br	inactive
COC(=O)C1=C(C)NC(C)=C(C(=O)OC)C1c1ccccc1[N+](=O)[O-]	inactive
CCCCNC(=O)NCCCC	inactive
N#Cc1ccc(C2CCCc3cncn32)cc1 (centres undefined)	inactive
CC(C)(CC(=O)O)C(=O)O	inactive
CN1CCC(=C2c3ccccc3CC(=O)c3sccc32)CC1	inactive

System: not listed separately
Experiment: qHTS assay to identify small molecule antagonists of the estrogen receptor alpha (ER-alpha) signaling pathway using the BG1 cell line (AID 743080; calls by dose curve;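 note: BG1 cells stimulated with 17beta-estradiol alongside compound; nearly all actives have a fitted effect of over 25% in size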)
Conditions: BG1Luc4E2 ERE-luciferase antagonist mode, luminescence; series mostly up to 70.3 µM
Summary of the method: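 BG1Luc4E2, endogenous ER-alpha, 4xERE-luc; 5 d charcoal-stripped FBS, phenol red free; 24 h plating; cpd + 17beta-estradiol 21.5 h, 37 C/5% CO2; CellTiter-Fluor viability 30 min, then ONE-Glo luciferase 30 min RT.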

SMILES	outcome
O=c1cc(CO)occ1O	inactive
NS(=O)(=O)c1cc(C(=O)O)cc(N2CCCC2)c1Oc1ccccc1	inactive
O=C(O)CCCl	inactive
NC(CSCC(=O)O)C(=O)O (centres undefined)	inactive
Cc1ccc(=O)n(-c2ccccc2)c1	inactive
COC(=O)c1c(Cl)c(Cl)c(C(=O)OC)c(Cl)c1Cl	inactive
COC(=O)NN	inactive
CC(C)(O)C#CC(C)(C)O	inactive
OCCCC1CCCCC1	inactive
CC1=CC(C)C(C=O)CC1 (centres undefined)	inactive
N[C@H](C(=O)O)c1ccc(O)cc1	inactive
CCO/C([O-])=N/c1c[n+](N2CCOCC2)no1	inactive
O=S(O)CO	inactive
ClC(Cl)(Br)Br	inactive
COC(=O)C1=C(C)NC(C)=C(C(=O)OC)C1c1ccccc1[N+](=O)[O-]	inactive
CCCCNC(=O)NCCCC	inactive
N#Cc1ccc(C2CCCc3cncn32)cc1 (centres undefined)	inactive
CC(C)(CC(=O)O)C(=O)O	inactive
CN1CCC(=C2c3ccccc3CC(=O)c3sccc32)CC1	inactive

System: not listed separately
Experiment: qHTS assay to identify small molecule antagonists of the estrogen receptor alpha (ER-alpha) signaling pathway using the BG1 cell line - cell viability counter screen (AID 743081);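 note: compound given together with 17beta-estradiol as the ER stimulus; nearly all actives have a fitted effect of over 45% in size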
Conditions: BG1Luc4E2 viability, CellTiter-Fluor, 22 h; series mostly up to 70.3 µM

SMILES	Potency	activity change, negative = cytotoxicity
O=c1cc(CO)occ1O	inactive	–
NS(=O)(=O)c1cc(C(=O)O)cc(N2CCCC2)c1Oc1ccccc1	inactive	–
CCOC(C)(C)C	inactive	–
C=CCCCCCCCCC=O	inactive	–
NC(=O)c1cn(Cc2c(F)cccc2F)nn1	inactive	–
O=C(O)CCCl	inactive	–
NC(CSCC(=O)O)C(=O)O (centres undefined)	inactive	–
CC(=O)c1ccccc1O	inactive	–
COC(=O)CCSCCC(=O)OC	inactive	–
CC(=O)N(CC(O)CO)c1c(I)c(C(=O)NCCO)c(I)c(C(=O)NCC(O)CO)c1I (centres undefined)	inactive	–
Cc1[nH]c(=O)c(C#N)cc1-c1ccc2nccn2c1	inactive	–
C=CCOCC(CC)(CO)COCC=C	inactive	–
Cc1ccc(=O)n(-c2ccccc2)c1	inactive	–
COC(=O)c1c(Cl)c(Cl)c(C(=O)OC)c(Cl)c1Cl	inactive	–
COC(=O)NN	inactive	–
CC(C)(O)C#CC(C)(C)O	inactive	–

SMILES	Potency	activity change, negative = cytotoxicity
OCCCC1CCCCC1	inactive	–
CC1=CC(C)C(C=O)CC1 (centres undefined)	inactive	–
N[C@H](C(=O)O)c1ccc(O)cc1	inactive	–
CO/N=C(/C(=O)N[C@@H]1C(=O)N2C(C(=O)OCOC(=O)C(C)(C)C)=C(C)CS[C@H]12)c1csc(N)n1	inactive	–
CCO/C([O-])=N/c1c[n+](N2CCOCC2)no1	inactive	–
CCCCCCCCS(=O)(=O)Cl	inactive	–
O=S(O)CO	inactive	–
ClC(Cl)(Br)Br	inactive	–
CC(C)NCC(O)c1ccc(NS(C)(=O)=O)cc1 (centres undefined)	inactive	–
COC(=O)C1=C(C)NC(C)=C(C(=O)OC)C1c1ccccc1[N+](=O)[O-]	inactive	–
CCCCNC(=O)NCCCC	inactive	–
CCC(C)S (centres undefined)	–	11% [at 3.79 µM]
N#Cc1ccc(C2CCCc3cncn32)cc1 (centres undefined)	inactive	–
CCCCOCCOCCOCc1cc2c(cc1CCC)OCO2	inactive	–
CC(C)(CC(=O)O)C(=O)O	inactive	–

Target: Aromatase (Homo sapiens) (UniProt P11511)
Sequence (P11511 whole entry, looked up): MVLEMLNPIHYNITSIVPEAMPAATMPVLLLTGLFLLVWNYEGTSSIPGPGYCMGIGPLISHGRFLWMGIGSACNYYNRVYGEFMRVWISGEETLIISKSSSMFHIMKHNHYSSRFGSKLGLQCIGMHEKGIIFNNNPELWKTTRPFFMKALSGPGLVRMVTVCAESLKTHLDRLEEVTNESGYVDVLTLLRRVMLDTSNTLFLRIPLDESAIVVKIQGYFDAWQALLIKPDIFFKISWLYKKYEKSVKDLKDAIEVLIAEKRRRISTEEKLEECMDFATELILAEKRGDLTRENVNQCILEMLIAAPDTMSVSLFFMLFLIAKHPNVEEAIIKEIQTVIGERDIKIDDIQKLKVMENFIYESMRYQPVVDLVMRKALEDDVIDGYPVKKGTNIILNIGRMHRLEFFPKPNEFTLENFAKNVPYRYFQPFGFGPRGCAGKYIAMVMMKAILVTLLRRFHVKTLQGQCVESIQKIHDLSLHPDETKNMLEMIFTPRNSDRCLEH
Experiment: qHTS assay to identify aromatase inhibitors (AID 743083); note: nearly all actives have a fitted effect of over 55% in size; note: potency is the fitted concentration of half-maximal effect
Conditions: MCF-7 aro ERE, testosterone-driven ERE luciferase, 24 h; series mostly up to 70.3 µM

SMILES	Potency	activity, negative = inhibition
COc1ccc(CCN(C)CCCC(C#N)(c2cc(OC)c(OC)c(OC)c2)C(C)C)cc1OC (centres undefined)	inactive	–
O=c1cc(CO)occ1O	inactive	–
NS(=O)(=O)c1cc(C(=O)O)cc(N2CCCC2)c1Oc1ccccc1	inactive	–
CCOC(C)(C)C	inactive	–
C=CCCCCCCCCC=O	inactive	–
O=C(O)CCCl	inactive	–
NC(CSCC(=O)O)C(=O)O (centres undefined)	inactive	–
CC(=O)c1ccccc1O	inactive	–
CC(=O)N(CC(O)CO)c1c(I)c(C(=O)NCCO)c(I)c(C(=O)NCC(O)CO)c1I (centres undefined)	inactive	–
Cc1ccc(=O)n(-c2ccccc2)c1	inactive	–
COC(=O)c1c(Cl)c(Cl)c(C(=O)OC)c(Cl)c1Cl	inactive	–
COC(=O)NN	inactive	–
CC(C)(O)C#CC(C)(C)O	inactive	–
OCCCC1CCCCC1	inactive	–
CC1=CC(C)C(C=O)CC1 (centres undefined)	inactive	–
N[C@H](C(=O)O)c1ccc(O)cc1	inactive	–
CO/N=C(/C(=O)N[C@@H]1C(=O)N2C(C(=O)OCOC(=O)C(C)(C)C)=C(C)CS[C@H]12)c1csc(N)n1	inactive	–
COc1ccc2c(c1)c(CC(=O)OCC(=O)O)c(C)n2C(=O)c1ccc(Cl)cc1	inactive	–
CCO/C([O-])=N/c1c[n+](N2CCOCC2)no1	inactive	–
CCCCCCCCS(=O)(=O)Cl	inactive	–
COC(=O)[C@@H](N)Cc1ccc(O)c(O)c1	inactive	–
O=S(O)CO	inactive	–
ClC(Cl)(Br)Br	inactive	–
COC(=O)C1=C(C)NC(C)=C(C(=O)OC)C1c1ccccc1[N+](=O)[O-]	68.7 µM (active)	–
CCCCNC(=O)NCCCC	inactive	–
CCC(C)S (centres undefined)	–	7.68% [at 3.79 µM]
CCCCOCCOCCOCc1cc2c(cc1CCC)OCO2	inactive	–
CC(C)(CC(=O)O)C(=O)O	inactive	–
CN1CCC(=C2c3ccccc3CC(=O)c3sccc32)CC1	inactive	–
